For one experiment, the system named is PPARg:RXRa 270nM:90nM, anti-RXR (NR concentration 270 nM, RXRa partner concentration 90 nM). Description: PBM binding z-score (relative to random genomic background probes); higher = stronger binding; sequences stand for … in GC…GCGATTGACAGCGTAGAATGAAGG
The gist of the method: (§1)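 Random background probes are the reference for binding z-scores. These scores derive from regression-normalized fluorescence on custom Agilent 4×180K protein-binding microarrays incubated 1 h with ligand-free nuclear receptor dimers. Binding was detected with antibodies against each partner (one per run).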
TCGAGTAGGTTAGGGGCATTCAAAATGGCGTCGA returned a PBM binding z-score of 1.98.
On to TCTCGGTGGACACGAAAGGTCAGAGCTCGACATC, for which the PBM binding z-score turned out to be 2.93.
TGAATGAGGTTATAAGATCAGCGAACGTTGCAAA: the PBM binding z-score is 1.89.
In turn, GCTTGTAGATTAAGGTTAAGAAAGACTAAGCTAA registered a PBM binding z-score of 0.627.
The sequence CGAAGTAGGTCAAGGACAGTGAATCTCCGCACGC showed a PBM binding z-score of 6.95.
ACTAGAAGGCCAAGTTTGGGTCACTCAAACAAAG yielded a PBM binding z-score of 0.723.
Same read-out and setting: the figure for CCTACTGGGCCACGGAAGGTCATTGATTCAGTGA is 3.37.
Same read-out and setting: the figure for TCTAGTAGATCAATAGAGGTTAAGAAAGTGCGCT is 1.7; for AATACAGGGTCATCGTCGGCCAGAGTACGCACAG it is 6.01.
Regarding TGAATGAGGTTATAAGATCAGGGATCGTTGCAAA, the PBM binding z-score was determined as 2.12.
The same measure, in the same setting: then ATAGAAAGGTCGAGGTGAGTATAGAGAAAGGGAA, with 3.43; and ATCTCTAGGTAAAAGTTCAGTCAATCCCGAGGAT, with 8.34; and CCTTAAGGGTCAAGGTTATAGCACGGGTGGTACG, with 5.97.
CTCGAAAGGTCGTGCTCAGGTGAGTATACCAAAC yielded a PBM binding z-score of 3.65.
In turn, ACAGACAGTTGAGTGAAGGTAACTCAGCTGGACG showed a PBM binding z-score of -0.26.
The same measure, in the same setting: the figure for GCTGCTAGGTTAGGTTGGTCAGCTAACGGGTACG is -0.464; for CGTCCAAGGTCAAGGGTCAGTGAAGAGATGACGG it is 7.9.

In the next experiment the test system is PPARg:RXRa 30nM:10nM, anti-RXR (NR concentration 30 nM, RXRa partner concentration 10 nM). The experiment is described as above. The gist of the method: as §1
With AGAACGAGGGCAATGAGTTGATAACACGGGTGGC, the PBM binding z-score was 0.0129.
With ACTAGCAGGCCAAGGGTCAATCAAGATTAGTCCG, the PBM binding z-score was 6.29.
For the sequence AATACAGGGTCATCGTAGGCCAGTGTACGCACAG, the PBM binding z-score worked out at 3.01.
The same measure, in the same setting: then TGTCAAAGTTCAAAGGCAACGTAAGTATCCACAC, with 5; and TGGCCTAGGTCATTGGGCCAGTATAGTACGCATC, with 0.438.
Sequence ATCGAAAGGTCGGCGAGGTGAGTATACACCGTTT gave a PBM binding z-score of 0.34.
On the same count and under the same terms, the figure for CCTAGTTGGTCAAGAGGTCACACACCGGATATGA is 3.16; for TCTGCTAGGTCAGCTGGTCAGCTAACGAGCTGCC it is 1.12; for CCGACTGGAGCAGAAAGGTTACCATACCATCCGG it is 0.683.
The sequence CAAACTAGGTCACCTGAAGGTCAAAGTCCGCATG gave a PBM binding z-score of 5.48.
Sequence GCCACTGGGGCATCAGCAGGTTACCATAACTTAA came in with a PBM binding z-score of 0.184.
On the same count and under the same terms, then CAGCCTAGGTCAGGGCCAATATAGGAGGAACGTT, with 0.246.
CTGAGTAGGTTATGGGGCATTCAGGCAACGGTGA registered a PBM binding z-score of 3.08.
In turn, CGACCAAGGTCAAAGGTCAGTGAAGAGATGACGG had a PBM binding z-score of 9.86.
ACTCGTAGGACAAAGGTCAGAGCTACGCCAGTGA showed a PBM binding z-score of 6.47.
The same measure, in the same setting: the figure for GGTACGAGGGCAAGTTGATAGCAGAGTTTGATGG is -0.104.
CTCGAAAGGTCGTTCTCAGGTGAGTATACCAAAC yielded a PBM binding z-score of 0.949.
In turn, AGTACAGGGTCATCGTAGGCCAGAGTACGCACAG gave a PBM binding z-score of 2.18.
The sequence TCTTGTGGATCAGCAGGTTAAGAAAGCTGGCCAA registered a PBM binding z-score of 2.47.
For the sequence TTACCAAGGTGAGCAGAGGTCGTTGATCCAACTC, the PBM binding z-score was 0.857.
GCGACAGGGGCATCAGCAGGTTACCATAACTTAA: the PBM binding z-score was -0.411.
TCATATAGTTAAAAGGTGAAAGTCGGTGTGGTAA displayed a PBM binding z-score of 5.04.
TCGAGTAGGTTAGGGGCATTCAAAATGGCGTCGA came in with a PBM binding z-score of 1.27.
In the case of TCTCGGTGGACACGAAAGGTCAGAGCTCGACATC, the PBM binding z-score was 2.55.
Sequence TGAATGAGGTTATAAGATCAGCGAACGTTGCAAA displayed a PBM binding z-score of 0.811.
Regarding GCTTGTAGATTAAGGTTAAGAAAGACTAAGCTAA, the PBM binding z-score was -0.258.
In turn, CGAAGTAGGTCAAGGACAGTGAATCTCCGCACGC showed a PBM binding z-score of 4.62.
ACTAGAAGGCCAAGTTTGGGTCACTCAAACAAAG: the PBM binding z-score is -0.386.
The same measure, in the same setting: the figure for CCTACTGGGCCACGGAAGGTCATTGATTCAGTGA is 1.05; for TCTAGTAGATCAATAGAGGTTAAGAAAGTGCGCT it is 2.76.
AATACAGGGTCATCGTCGGCCAGAGTACGCACAG gave a PBM binding z-score of 2.65.
With TGAATGAGGTTATAAGATCAGGGATCGTTGCAAA, the PBM binding z-score was determined as 0.946.
Sequence ATAGAAAGGTCGAGGTGAGTATAGAGAAAGGGAA had a PBM binding z-score of 1.67.
Same read-out and setting: then ATCTCTAGGTAAAAGTTCAGTCAATCCCGAGGAT, with 7.47.
In the case of CCTTAAGGGTCAAGGTTATAGCACGGGTGGTACG, the PBM binding z-score is 2.96.
Consider CTCGAAAGGTCGTGCTCAGGTGAGTATACCAAAC, for which the PBM binding z-score came out at 0.746.
As for ACAGACAGTTGAGTGAAGGTAACTCAGCTGGACG, the PBM binding z-score is -0.0499.
GCTGCTAGGTTAGGTTGGTCAGCTAACGGGTACG: the PBM binding z-score was -0.769.
In turn, CGTCCAAGGTCAAGGGTCAGTGAAGAGATGACGG returned a PBM binding z-score of 6.12.

Values taken from the supplement of paper PMC6555819.
